Source: PubChem BioAssay (Tox21)
Where “and” joins values, the source holds several entries; their conditions need not be identical. Equal entries are not always repeated. Results filed as inconclusive are left out. Where a call stands in place of a potency, no number is given. More than one record can exist for a structure, and the calls need not agree. Calls of active or inactive are those of the source. Calls follow the shape of the dose curve; as a rule, active = well fitted cell-killing curve with a large enough effect in the repeat runs; inconclusive = weak or mixed curves; inactive = no such curve, though single readings can be large or run the other way.

Assay: qHTS assay to identify small molecule agonists of the peroxisome proliferator-activated receptor delta (PPARd) signaling pathway - cell viability counter screen (AID 743211); also: nearly all actives have a fitted effect of over 55% in size
Conditions: PPARd-bla HEK293H viability, CellTiter-Glo luminescence, 17 h; series mostly up to 62.6 µM
From the text: U.S. Tox21 Program National Center for Advancing Translational Sciences [NCATS] NIH Chemical Genomics Center [NCGC] U.S. Environmental Protection Agency [EPA] National Institutes of Environmental Health Sciences [NIEHS] National Toxicology Program [NTP] U.S. Food and Drug Administration [FDA] Tox21 Assay Overview: The peroxisome proliferator-activated receptors (PPARs) are lipid-activated transcription factors of the nuclear receptor superfamily with three distinct subtypes namely PPAR alpha, PPAR delta (PPARd) and PPAR gamma. All these subtypes heterodimerizes with Retinoid X receptor (RXR) and have different physiological functions. […] To identify the compounds that activate PPAR-delta signaling, GeneBLAzer PPAR delta UAS-bla HEK293H cell line (Invitrogen, Carlsbad, CA, USA) containing a beta-lactamase reporter gene under the control of an Upstream Activator Sequence (UAS) was used to screen the Tox21 compound library. The cytotoxicity of the Tox21 compound library against the PPARd-bla cell line was tested in parallel by measuring the cell viability using CellTiter-Glo assay (Promega, Madison, WI) in the same wells.
Tox21 Assay Protocol Summary: PPARd-bla cells were dispensed at 3000 cells/6uL/well in 1536-well black wall/clear bottom plates using a Multidrop Combi (Thermo Fisher Scientific, Waltham, MA) dispenser. After the assay plates were incubated at 37 C and 5% CO2 for 5 h, 23 nL of compounds dissolved in DMSO, positive controls or DMSO only was transferred to the assay plate by a Pintool station (Kalypsys, San Diego, CA). The assay plates were incubated at 37C for 17 h. After 1 uL of LiveBLAzerTM B/G FRET substrate was added using a Bioraptr Flying Reagent Dispenser (FRD) workstation (Beckman Coulter, Indianapolis, IN, USA), the plates were incubated at room temperature for 2 h, and fluorescence intensity was measured by an Envision plate reader (PerkinElmer, Shelton, CT). For cell viability readout that measures cytotoxicity, 3 ul/well of CellTiter-Glo reagent was added into the assay plates using a Bioraptr FRD. After 30 min incubation at room temperature, the luminescence intensity in the plates was measured using a ViewLux plate reader (PerkinElmer).
Potency is read from the fitted curve at half-maximal effect.

SMILES | Potency
Nc1cccc(N)c1 | inactive
CN/C(=C\[N+](=O)[O-])NCCSCc1ccc(CN(C)C)o1 | inactive
COc1ccccc1NC(=O)CC(C)=O | inactive
O=C1CCCCCN1 | inactive
COc1ccc(C(=O)c2ccccc2)c(O)c1 | inactive
COCC(C)N (stereo not given) | inactive
Cc1c(N(C)CS(=O)(=O)O)c(=O)n(-c2ccccc2)n1C | inactive
COc1cc(C=O)ccc1O | inactive
NC(N)=NC(N)=NCCc1ccccc1 | inactive
CC(C)(C)NCC(O)c1ccc(O)c(CO)c1 (stereo not given) | inactive
CCn1cc(C(=O)O)c(=O)c2ccc(C)nc21 | inactive
CC(=O)c1ccc(S(=O)(=O)NC(=O)NC2CCCCC2)cc1 | inactive
CC(=O)CCC(C)C | inactive
CCN1CCCC1=O | inactive
NC(=O)OCC(COC(N)=O)c1ccccc1 | inactive
C[C@]12CC[C@@H]3c4ccc(O)cc4CC[C@H]3[C@@H]1CCC2=O | inactive
C[C@]12C[C@H](O)[C@H]3[C@@H](CCC4=CC(=O)CC[C@@]43C)[C@@H]1CC[C@@H]2C(=O)CO | inactive
CCCCCCCCCCCCCC(=O)OC(C)C | inactive
COC(=O)c1ccc(O)cc1 | inactive
COc1cc(O)c(C(=O)c2ccccc2)cc1S(=O)(=O)O | inactive

SMILES | Potency
N[C@@H](Cc1c[nH]c2ccccc12)C(=O)O | inactive
C=CC(=O)NC(C)(C)CS(=O)(=O)O | inactive
O=C1OC(c2ccc(O)cc2)(c2ccc(O)cc2)c2ccccc21 | inactive
CC1=C(/C=C/C(C)=C/C=C/C(C)=C/C(=O)O)C(C)(C)CCC1 | inactive
CCCCC/C(C=O)=C\c1ccccc1 | inactive
NC(=O)N/N=C/c1ccc([N+](=O)[O-])o1 | inactive
CC(=O)/C=C/C1=C(C)CCCC1(C)C | inactive
CCCCOCCOCCOC(C)=O | inactive
CO[C@H]1C=CO[C@@]2(C)Oc3c(C)c(O)c4c(O)c(c(/C=N/N5CCN(C)CC5)c(O)c4c3C2=O)NC(=O)/C(C)=C\C=C[C@H](C)[C@H](O)[C@@H](C)[C@@H](O)[C@@H](C)[C@H](OC(C)=O)[C@@H]1C | inactive
CCOC(=O)C(C)(C)Oc1ccc(Cl)cc1 | inactive
COc1ccccc1O | inactive
NC(=O)c1ccc([N+](=O)[O-])cc1Cl | inactive
COc1cc2c(c(OC)c1OC)-c1ccc(OC)c(=O)cc1[C@@H](NC(C)=O)CC2 | inactive
C#C[C@]1(O)CC[C@H]2[C@@H]3CCc4cc(O)ccc4[C@H]3CC[C@@]21C | inactive
CCCCCCCC(=O)OCC(O)CO (stereo not given) | inactive
O=[N+]([O-])c1ccc(O)cc1 | inactive
O=C(OCc1ccccc1)c1ccccc1 | inactive
NCCNc1cccc2ccccc12 | 54.9 µM (active) and 47.8 µM (active) and inactive
CC(C)Cc1ccc(C(C)C(=O)O)cc1 (stereo not given) | inactive
CC1(C)O[C@@H]2[C@@H](CO[C@@]3(COS(N)(=O)=O)OC(C)(C)O[C@@H]23)O1 | inactive
